{"source": "the OligoGym collection"}
{"target": "TM4SF4", "test": "pooled miR-30 sensor sort-seq; sequence = guide strand", "settings": "shRNA"}
{"sequence": "TTGTCATCTATCACTTTTCCTC", "sensor-assay potency score (higher = more potent)": -0.799}
{"sequence": "TTTGAAAATAACAAAATTCTAA", "sensor-assay potency score (higher = more potent)": -0.879}
{"sequence": "TTGACCACCTGGATGGCGCAGA", "sensor-assay potency score (higher = more potent)": -0.376}
{"sequence": "TTGTTGATTGAAATGGCTGAGA", "sensor-assay potency score (higher = more potent)": -0.818}
{"sequence": "AACATCGCAAATCGCTTCCCAC", "sensor-assay potency score (higher = more potent)": -1.03}
{"sequence": "AAGATCATCAAGACACCGCTTC", "sensor-assay potency score (higher = more potent)": 0.685}
{"sequence": "TCGTGGAGGTGAACATCGCAAA", "sensor-assay potency score (higher = more potent)": -1.55}
{"sequence": "ATTGAGATAATCCCCGTCGTGG", "sensor-assay potency score (higher = more potent)": -0.0711}
{"sequence": "TTTTCTAAGCTTTATCAGCTAG", "sensor-assay potency score (higher = more potent)": -0.744}
{"sequence": "TAAACGAGTATCCAGCTCCCAA", "sensor-assay potency score (higher = more potent)": -1.07}
{"target": "TM7SF2", "test": "pooled miR-30 sensor sort-seq; sequence = guide strand", "settings": "shRNA"}
{"sequence": "TCATGTGTGATATCCATGGTGG", "sensor-assay potency score (higher = more potent)": -0.309}
{"sequence": "TTGATGAGGCAGATGACAGAGG", "sensor-assay potency score (higher = more potent)": -0.497}
{"sequence": "TTCATGTAGAGAAAGAGGCTGA", "sensor-assay potency score (higher = more potent)": 0.647}
{"sequence": "TACTTCTGCAGGCACTGCCGCT", "sensor-assay potency score (higher = more potent)": -1.41}
{"sequence": "TTTGAAGTCGAAGAAACAGATA", "sensor-assay potency score (higher = more potent)": -1.28}
{"sequence": "TAGAGATGGTCTCAAGCCCAGC", "sensor-assay potency score (higher = more potent)": -1.47}
{"sequence": "AGATGTAGTAACCAGTAGCATT", "sensor-assay potency score (higher = more potent)": -2.06}
{"sequence": "TTTCGGAAAGTGTTTTTCTGGG", "sensor-assay potency score (higher = more potent)": -0.966}
{"sequence": "TATTTGAAGTCGAAGAAACAGA", "sensor-assay potency score (higher = more potent)": -0.986}
{"sequence": "TTGAGTCCCAAGTGTGTCGAGG", "sensor-assay potency score (higher = more potent)": -0.705}
{"sequence": "TTGTCCTTCAATTCCTGCCCCT", "sensor-assay potency score (higher = more potent)": -0.137}
{"target": "TMCC3", "test": "pooled miR-30 sensor sort-seq; sequence = guide strand", "settings": "shRNA"}
{"sequence": "TTGTTCACGATGGTAGCGCTGC", "sensor-assay potency score (higher = more potent)": -0.609}
{"sequence": "TATTTTATTCTTGCTAGTCTTT", "sensor-assay potency score (higher = more potent)": -0.521}
{"sequence": "TAATGTTAAAGTCACAGTCTGA", "sensor-assay potency score (higher = more potent)": -0.348}
{"sequence": "TTAAAGTGTAACAAAACCCCTC", "sensor-assay potency score (higher = more potent)": -0.0862}
{"sequence": "TTATTGAAAACGAACACAGGTG", "sensor-assay potency score (higher = more potent)": -0.162}
{"sequence": "TTTGACCTTGTGGAAGTCCAGG", "sensor-assay potency score (higher = more potent)": -0.907}
{"sequence": "TTGAAAACGAACACAGGTGGAG", "sensor-assay potency score (higher = more potent)": 0.022}
{"sequence": "TACCTTTAGAATTTTTTGCTTC", "sensor-assay potency score (higher = more potent)": -0.127}
{"sequence": "TTGCTTGATACGTCCCGCCTGC", "sensor-assay potency score (higher = more potent)": -0.167}
{"sequence": "TTGCACTTAATTTGAATCCAGG", "sensor-assay potency score (higher = more potent)": -0.313}
{"sequence": "TTGGGTATCCTTGATCTCCCTC", "sensor-assay potency score (higher = more potent)": 0.381}
{"sequence": "TTCTCTCTTAAACTGCACCTTC", "sensor-assay potency score (higher = more potent)": 0.0499}
{"target": "TMCO6", "test": "pooled miR-30 sensor sort-seq; sequence = guide strand", "settings": "shRNA"}
{"sequence": "AACATTGCACAGAACTGTGAGC", "sensor-assay potency score (higher = more potent)": -0.57}
{"sequence": "TTCCTCAGCCTGTAGAAGCTGG", "sensor-assay potency score (higher = more potent)": -0.621}
{"sequence": "TTGTAGCATGTGCTGAGGGAGA", "sensor-assay potency score (higher = more potent)": -1.18}
{"sequence": "TTTCTCAGCAGCCTCTTGCTGA", "sensor-assay potency score (higher = more potent)": -0.697}
{"sequence": "TACTGGACAAACAAGCTTGATG", "sensor-assay potency score (higher = more potent)": -0.998}
{"sequence": "ATACACACGATCCTGGAGCTGG", "sensor-assay potency score (higher = more potent)": -0.0753}
{"sequence": "AACATTTGTAGCATGTGCTGAG", "sensor-assay potency score (higher = more potent)": 0.662}
